Measurements as given in the supplement of paper PMC6555819.

Key:
Assay in all cases: PBM binding z-score (relative to random genomic background probes); higher = stronger binding; sequences stand for … in GC…GCGATTGACAGCGTAGAATGAAGG
[1] = system: RARb homodimer (NR concentration 270 nM)
Summary of the method: (§1)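 Random background probes are the reference for binding z-scores. These scores derive from regression-normalized fluorescence on custom Agilent 4×180K protein-binding microarrays incubated 1 h with ligand-free nuclear receptor dimers. Binding was detected with antibodies against each partner (one per run).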

[2] = system: RARg:RXRa (NR concentration 270 nM, RXRa partner concentration 90 nM)
Summary of the method: as §1

[3] = system: RARg homodimer (NR concentration 270 nM)
Summary of the method: as §1

[4] = system: RXRa DBDmut IVT, anti-RXR (DBD mutation: RXRa K156A/R161A, NR concentration 90 nM)
Summary of the method: as §1

[5] = system: RXRa homodimer (NR concentration 180 nM)
Summary of the method: as §1

[6] = system: THRa:RXRa (NR concentration 90 nM, RXRa partner concentration 90 nM)
Summary of the method: as §1

[7] = system: THRa homodimer (NR concentration 90 nM)
Summary of the method: as §1

[8] = system: VDR homodimer (NR concentration 270 nM)
Summary of the method: as §1

Sequence | PBM binding z-score [1] | PBM binding z-score [2] | PBM binding z-score [3] | PBM binding z-score [4] | PBM binding z-score [5] | PBM binding z-score [6] | PBM binding z-score [7] | PBM binding z-score [8]
TAGCCTAGGTAATGGGCCAGTATACCACGCGAAC | -0.381 | -0.234 | -0.0696 | -1.16 | -0.0912 | -0.354 | -0.5 | -0.715
AGTCAAAGTTCATCTAGGTAAAGTAAGATATGCT | 3.76 | 5.67 | 6.09 | 4.8 | 5.07 | 3.07 | 0.199 | 5.29
TTACCACGGTGAAGGTCGTTGATCCCTCTGTAGA | 1.29 | 0.459 | 0.382 | -0.000966 | 1.37 | 0.834 | 0.375 | 0.451
TCATATAGGTAAAAGTGAAAGTCGAACGATATGA | -0.485 | 0.288 | 0.384 | 0.791 | 0.523 | -0.171 | -0.456 | -0.103
ATCTCTAGGGAAAGTTCAGTGAAAGATCGATAGA | 2.2 | 2.01 | 2.11 | 1.12 | 1.21 | 0.605 | 0.0589 | 1.68
CGAACTAGGTCAGAACAGGACAGTGACGGATGAT | 2 | 2.38 | 3.42 | 0.578 | 1.31 | 3.31 | 0.199 | 0.168
TCGAATAGGTTAGGGGCATTCAGAATGGCGTCGA | 1.08 | 0.753 | 0.9 | 1.19 | 1.15 | 0.948 | 0.436 | 0.995
TCTTGTAGATCAGTAGAGGTTAAGAAAGTGCGCT | 1.26 | 0.475 | 0.344 | 0.802 | 1.24 | 1.88 | -0.288 | 0.245
ATCTCTAGGTAACCAGTTCAGTGAAAGAGAGGAC | 1.05 | 0.822 | 0.768 | 0.358 | 0.791 | 1.35 | 1.18 | 1.35
CCTTACGGGTCAAGGTTACAGCACGGGTGGTACG | 3.8 | 5.07 | 4.96 | 0.498 | 5.42 | 3.38 | 1.09 | 1.19
TCTGCTAGGTCCGTTGGTCAGCTAACGAGCTGCC | -0.396 | -0.454 | -0.542 | 0.392 | -0.5 | -0.748 | -1.13 | -0.592
GCTAGCAGGCCATTTGTGTCACTCAATGACGGGC | -0.0499 | -0.217 | 0.011 | 0.131 | -0.25 | -0.583 | -0.967 | -0.895
CTCGGAAGGTCGGTTGAGGTGAGTATACGGATAA | 1.62 | 1.28 | 1.86 | 0.318 | 0.83 | 4.59 | 1.32 | 0.205
ACTAGCAGGCCAAGTTTGGGTCACTAAAACAAAG | 2.17 | 2.1 | 1.53 | -0.281 | 0.88 | 2.52 | 0.917 | 0.383
AATACAGGGTTATCGTAGGCCAGAGTACGCACAG | 1.09 | 1.52 | 1.11 | 0.484 | 2.28 | 3.61 | 0.15 | 1.12
CCTACTGGGCCACAAAAGGTCATTGATTCAGTGA | 4.58 | 4.47 | 3.91 | 0.362 | 4.76 | 3.73 | 0.921 | 1.92
TAGACTAGGTCATTCAGGGGCCAGTATAGAAAGC | 3.07 | 5.47 | 4.47 | 1.33 | 2.82 | 3.29 | 0.816 | 1.63
ATCGAAAGGTCGACGTGAGTATAGAGAAAGGGAA | 2.07 | 3.93 | 3.91 | 1.34 | 3.94 | 1.79 | -0.87 | 0.464
CAAAGTAGGTCAAAGGTCAAAGTCGAGCCAACCA | 5.32 | 8.87 | 7.72 | 3.17 | 10.4 | 4.54 | 1.22 | 3.8
CCTTACGGGTCACTCCAGGTTAGAGCATCGGAGT | 3.08 | 4.43 | 4.37 | 1.55 | 4.07 | 4.81 | 0.277 | 1.18
CCTACTGGGCCAAGTTCATTGATCAGTCAAAGCA | 1.71 | 1.45 | 1.09 | 2.37 | 0.409 | 0.994 | 0.294 | 4.4
TCAGACAGGTGAAGGTAACTCGGGTACGCAGTCG | 1.04 | 0.783 | 0.664 | 1.16 | 1.23 | 1.66 | 0.72 | 0.873
ATCTCTAGGTAAAAGTTCTGTGAATCCCGAGGAT | -0.265 | 0.293 | 0.308 | -0.0693 | 0.153 | 0.234 | 0.364 | 0.467
TGAATGAGGTTATAAGAGCAGGGAACGTTGCAAA | 0.269 | 1.47 | 0.87 | 0.547 | 1.87 | 1.66 | 0.0456 | 0.451
TGAATGAGGTTAAAGATAAGGGAACGTGGCGTCG | 0.5 | 2.21 | 1.32 | 1.25 | 2.88 | 2.37 | 0.283 | 0.766
CCTTACGGGTCACGAGGTTACAGCACGACGAGCG | 4.03 | 6.15 | 5.42 | 1.87 | 7.09 | 4.16 | 1.69 | 1.89
CCTATTAGTTGACCATAAGGGAAACCGAAGCTCG | 0.512 | 0.264 | 0.552 | 0.71 | 0.398 | 0.545 | 0.494 | 0.692
TCTTGTAGATCAGCAGGTGAAGAAAGCTGGCCAA | -0.153 | -0.237 | -0.356 | 0.475 | 0.184 | 0.0556 | -0.332 | -0.766
